From article PMC4336329 (PLoS ONE, 2015)
Among all 310,000 compounds or so, about 14,000 (4.5%) showed an effect of 50% or more. The effect is printed as a negative number. For the sample, strong results were picked, then their nearest neighbours and some compounds at random.

target: human ether-à-go-go-related gene (hERG) potassium channel (human, UniProt Q12809); assay: primary screen, population patch clamp on CHO cells stably expressing hERG; higher = less effect of the substance
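Also: peak tail current of the secondary pulse compared with the same well before compound.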

Chain of human ether-à-go-go-related gene (hERG) potassium channel (Q12809 whole entry, looked up): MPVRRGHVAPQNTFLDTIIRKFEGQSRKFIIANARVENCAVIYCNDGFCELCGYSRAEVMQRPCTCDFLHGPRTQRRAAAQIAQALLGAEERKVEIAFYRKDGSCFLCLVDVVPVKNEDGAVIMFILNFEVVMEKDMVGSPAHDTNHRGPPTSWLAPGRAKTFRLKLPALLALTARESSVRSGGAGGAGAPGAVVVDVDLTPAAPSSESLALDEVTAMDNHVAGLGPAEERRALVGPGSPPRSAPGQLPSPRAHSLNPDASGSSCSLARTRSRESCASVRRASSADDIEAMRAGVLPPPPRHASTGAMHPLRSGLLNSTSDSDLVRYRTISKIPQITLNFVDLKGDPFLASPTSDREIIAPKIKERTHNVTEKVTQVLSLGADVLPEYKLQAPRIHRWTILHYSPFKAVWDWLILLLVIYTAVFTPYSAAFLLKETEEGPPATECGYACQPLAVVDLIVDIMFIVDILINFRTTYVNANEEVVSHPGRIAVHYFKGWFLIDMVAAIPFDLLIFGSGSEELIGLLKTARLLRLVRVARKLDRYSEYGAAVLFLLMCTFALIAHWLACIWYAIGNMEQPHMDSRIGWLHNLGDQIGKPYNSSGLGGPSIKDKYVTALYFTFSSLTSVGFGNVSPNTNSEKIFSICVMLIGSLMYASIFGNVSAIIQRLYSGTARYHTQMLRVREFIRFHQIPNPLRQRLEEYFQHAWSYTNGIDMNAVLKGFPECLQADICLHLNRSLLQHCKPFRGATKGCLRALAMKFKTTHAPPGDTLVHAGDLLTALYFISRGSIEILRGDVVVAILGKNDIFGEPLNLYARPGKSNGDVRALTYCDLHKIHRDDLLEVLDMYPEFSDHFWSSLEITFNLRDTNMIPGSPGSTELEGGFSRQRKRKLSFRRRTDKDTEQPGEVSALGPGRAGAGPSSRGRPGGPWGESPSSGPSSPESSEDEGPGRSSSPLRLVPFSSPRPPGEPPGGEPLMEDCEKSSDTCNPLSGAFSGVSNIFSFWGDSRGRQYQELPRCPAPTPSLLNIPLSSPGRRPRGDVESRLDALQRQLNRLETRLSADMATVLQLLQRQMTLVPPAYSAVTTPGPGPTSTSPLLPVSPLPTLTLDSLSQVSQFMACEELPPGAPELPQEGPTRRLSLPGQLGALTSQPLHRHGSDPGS

SMILES	hERG current change (%, negative = inhibition) at 10uM [%]
COc1ccccc1NS(=O)(=O)c1ccc(C(=O)NCC2(N(C)C)CCCCC2)cc1	3.78
COC(=O)c1[nH]c2c(c1C)C(=O)CC(c1ccc(OC)cc1)C2 (stereo not drawn)	11
CCC(C)(C)NC(=O)Cn1c(-c2ccc(C)cc2)noc1=O	13.5
CCOC(=O)C1=C(CN2CCc3ccccc32)NC(=O)NC1c1cccc([N+](=O)[O-])c1 (stereo not drawn)	-7.46
COc1ccc(NC(=S)N2CCC(NC(=O)c3ccco3)CC2)cc1	-6.59
Cc1ccn2cc(C(=O)N3CCN(c4cnn(-c5ccccc5)c(=O)c4Cl)CC3)nc2c1	-46.7
C=CCn1c(C)cc(C(=O)CSc2nnc(NCc3ccccc3)s2)c1C	-8.54
COc1ccc(OC)c(-n2c(-c3cc(-c4ccco4)[nH]n3)n[nH]c2=S)c1	1.18
CCn1nc(C(=O)N2CCN(Cc3ccc4c(c3)OCO4)CC2)c2ccccc2c1=O	-52.1
COc1cc(CNC(C)c2ccccc2)c(Br)cc1OCC(N)=O (stereo not drawn)	-17.2
COC(=O)C1=C(c2ccc(F)cc2OCc2ccccc2)C[C@@H]2CC[C@H]1N2C	-52
O=C(CN(C1CCCCC1)S(=O)(=O)c1ccc(Cl)cc1)N1CCOCC1	-59.5
CCCN(Cc1nc(-c2ccc(Cl)cc2)no1)CC1CCCO1 (stereo not drawn)	-8.15
O=C(NCC1CCCO1)c1ccc(COc2ccc(F)cc2)o1 (stereo not drawn)	-5.59
CCOC(=O)c1n[nH]n(-c2cc(Cl)cc(Cl)c2)c1=O	25.7
CCC(=O)N/N=C(\C)CC(=O)Nc1cccc([N+](=O)[O-])c1	9.57
Cc1ccc(OCCn2cccc2/C=C2/C(=O)NC(=O)N(Cc3ccco3)C2=O)cc1	-0.631
Cc1cc(C)n(-c2nc(NC(C)(C)C)nc(NC(C)(C)C)n2)n1	-6.46
Cc1ccc(C(=O)O/N=C(\N)c2nonc2N)cc1	-8.67

SMILES	hERG current change (%, negative = inhibition) at 10uM [%]
COc1ccc(C(=O)NCC(=O)OCC(=O)c2cc(OC)c(OC)c(OC)c2)cc1OC	28.5
O=C(Nc1ccc2c(c1)CCC2)C1CCCN(c2ncccn2)C1 (stereo not drawn)	-2.53
O=C(NCc1ccccc1Cl)c1ccc2c(=O)n(CC3CCCO3)c(=S)[nH]c2c1 (stereo not drawn)	10.1
O=C(COC(=O)CC1Sc2ccccc2NC1=O)NCc1ccccc1 (stereo not drawn)	-21.4
Cc1ccc(CNC(=O)c2ccc(Br)o2)cc1	-18
O=C(Cc1ccc(Br)cc1)NCCc1ccc(F)cc1	11.3
C/C(=C\C(=O)c1ccccc1)NCc1ccc(F)cc1	-22.7
COc1ccc(C2c3ccc(O)cc3Oc3ncn(Cc4ccccc4)c(=N)c32)cc1OC (stereo not drawn)	-51.7
O=S(=O)(c1ccccc1)c1nc(-c2cccs2)oc1NCCCn1ccnc1	-75.1
CN(C)S(=O)(=O)Oc1ccsc1C(=O)Nc1ccc(Br)cc1	-12.2
NC(=S)Nc1cccc2cnccc12	1.4
O=C(O)CCC(C(=O)O)n1c(O)c(C2=c3ccccc3=NC2=O)sc1=S (stereo not drawn)	20.5
COc1ccc(C(=O)C2CCCN(Cc3cccc(C)n3)C2)c(OC)c1 (stereo not drawn)	-76.2
N#CCCN(Cc1cccnc1)C(=O)Nc1ccc(Cl)c(Cl)c1	-26
CCOC(C(=O)OCCCN(CC)CC)(c1ccccc1)c1ccccc1.Cl	-11.5
CCN(CC)CCN(Cc1cc2ccc(C)cc2[nH]c1=O)C(=O)Nc1ccc(Cl)cc1	-77.6
O=C(c1ccc(NC(=O)C2(c3ccccc3)CCOCC2)cc1)N1CCOCC1	9.8
O=C(NCCO)/C(=C\c1ccc(Br)cc1)NC(=O)c1cccs1	-3.91
COc1ccc(CN2CCC(C(=O)N(C)CCc3ccc(OC)c(OC)c3)CC2)c(OC)c1.O=C(O)C(=O)O	-44.9

SMILES	hERG current change (%, negative = inhibition) at 10uM [%]
COc1ccc(S(=O)(=O)NCc2ccncc2)cc1NC(=O)c1ccccc1C	-36.6
CCCn1c(NC(=O)C2CCN(C(=O)c3ccccc3C)CC2)nc2ccccc21	-16
COc1ccc(OC)c2sc(N(CCN(C)C)C(=O)c3ccc4ccccc4c3)nc12.Cl	-11.3
Cc1ccc([N+](=O)[O-])cc1-c1ccc(/C=N/NC(=O)CN2CCOCC2)o1	-38.9
CSc1ccc(CNC(=O)C2Cc3cc(S(=O)(=O)N4CCCC4)ccc3N2C(C)=O)cc1 (stereo not drawn)	-38.2
Cc1cccc(N2C(S)=C(C#N)C(=O)NC2c2cccs2)c1 (stereo not drawn)	13
CCN(CC)C(=O)C(=O)c1cccn1-c1ccc(C#N)cc1	-18.8
CCOCCCNC(=O)c1cc(Cl)c(NC(=O)C2=C(C)OCCS2)cc1OC	-9.78
CC1CCCC/C1=N\NC(=S)Nc1cccnc1 (stereo not drawn)	15.8
CCC(C)NC(=O)c1cn(CC)c2cc(N3CCN(C(=O)c4ccco4)CC3)c(F)cc2c1=O (stereo not drawn)	-55.2
CC(C)(C)c1csc(CS(=O)(=O)c2ccccn2)n1	-6.8
O=S(=O)(Nc1cccc(F)c1)c1cccc2nsnc12	3.21
Cc1cccc(NC(=S)N(CCc2ccncc2)C(C)C)c1C	-8.61
COc1cccc(CN2CCCC(C(=O)c3ccc4c(c3)OCO4)C2)c1OC (stereo not drawn)	-63.3
COc1ccc(C(=O)NC(=S)Nc2nc(C)cc(C)n2)cc1Br	23.1
CSc1cccc(CN2CCCC(CNC(=O)c3ccco3)C2)c1 (stereo not drawn)	-91.9
COc1ccc(C(=O)CSc2nnc(CNc3ccc(C)cc3C)n2Cc2ccco2)cc1	6.88
O=C(C1CC1)N1CCN(c2ccc([N+](=O)[O-])cc2)CC1	-61.8
COc1ccc(N)cc1NC(=O)CN1CCCC1	19.3
